Results: PubChem BioAssay (NCI)
The panel holds about 83,000 compounds, 20% with a hit somewhere; the sample as a whole holds those more often.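 Testing used 96-well plates and a 48-hour single-concentration exposure. Example: -40 means 40% of the starting cells died.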 Calls of active or inactive are those of the source. The calls were made as follows: active = growth percent below 10; inactive = the rest.

Legend:
Experiment in all cases: NCI-60 one-dose screen, 48 h (100 = growth as untreated, 0 = no growth, -100 = all killed)
Settings in all cases: 10 µM unless noted
SK-MEL-2 melanoma = system: SK-MEL-2 melanoma
EKVX NSCLC = system: EKVX NSCLC
SN12C renal = system: SN12C renal
UO-31 renal = system: UO-31 renal
TK-10 renal = system: TK-10 renal
ACHN renal = system: ACHN renal
CAKI-1 renal = system: CAKI-1 renal
A498 renal = system: A498 renal
CCRF-CEM leukemia = system: CCRF-CEM leukemia
MOLT-4 leukemia = system: MOLT-4 leukemia

Measured: growth

O=C(NNC(=S)Nc1ccccc1)c1ccc(Nc2ncnc3c2cnn3-c2cccc(Br)c2)cc1
inactive: SK-MEL-2 melanoma 105% | EKVX NSCLC 105% | SN12C renal 96.1% | UO-31 renal 82.3% | TK-10 renal 106% | ACHN renal 106% | CAKI-1 renal 93.4% | A498 renal 102% | CCRF-CEM leukemia 108% | MOLT-4 leukemia 104%

COc1ccccc1/C=N\NC(=S)Nc1ccc(F)cc1
inactive: SK-MEL-2 melanoma 81% | EKVX NSCLC 75.7% | SN12C renal 81.1% | UO-31 renal 62.2% | TK-10 renal 97.5% | ACHN renal 87.5% | CAKI-1 renal 88.5% | A498 renal 67% | CCRF-CEM leukemia 89.2% | MOLT-4 leukemia 57.3%

COC(=O)C(CCC(=O)CCl)N1C(=O)c2ccccc2C1=O (stereo not given)
active: CCRF-CEM leukemia 5.21%
inactive: SK-MEL-2 melanoma 67.4% | EKVX NSCLC 108% | SN12C renal 69.9% | UO-31 renal 48.4% | TK-10 renal 54% | ACHN renal 71.2% | CAKI-1 renal 67.9% | A498 renal 123% | MOLT-4 leukemia 42.6%

O=C(Cn1nncc1CN1C(=O)CSC1=O)Nc1ccc(F)cc1
inactive: SK-MEL-2 melanoma 101% | EKVX NSCLC 92.6% | SN12C renal 98.3% | UO-31 renal 87.6% | TK-10 renal 97.9% | ACHN renal 97.9% | CAKI-1 renal 96.4% | A498 renal 76.4% | CCRF-CEM leukemia 97.4% | MOLT-4 leukemia 105%

COc1ccc(CCN2COc3c([C@@H](C)CCC=C(C)C)ccc(C)c3C2)cc1OC
inactive: SK-MEL-2 melanoma 89.4% | EKVX NSCLC 63.2% | SN12C renal 52.8% | UO-31 renal 41.4% | TK-10 renal 76.9% | ACHN renal 70% | CAKI-1 renal 68.7% | A498 renal 66.2% | CCRF-CEM leukemia 62.6% | MOLT-4 leukemia 48.3%

COc1ccc2[nH]cc(/C=C3\C(=O)Nc4ccccc43)c2c1
active: UO-31 renal -14.7% | CAKI-1 renal -0.757% | MOLT-4 leukemia 1.26%
inactive: SK-MEL-2 melanoma 12.6% | EKVX NSCLC 49% | SN12C renal 49.5% | TK-10 renal 53% | ACHN renal 34.6% | A498 renal 40.5% | CCRF-CEM leukemia 14%

Nc1nc(N)c2cc(Sc3ccc(Cl)cc3)ccc2n1
inactive: SK-MEL-2 melanoma 50.7% | EKVX NSCLC 33.6% | SN12C renal 29.7% | UO-31 renal 21.6% | TK-10 renal 43% | ACHN renal 23% | CAKI-1 renal 13.5% | A498 renal 63.6% | CCRF-CEM leukemia 41.5% | MOLT-4 leukemia 25.8%

O=C(c1ccccc1)N(CCCCl)C(=O)N(CCCCl)C(=O)c1ccccc1
inactive: SK-MEL-2 melanoma 103% | EKVX NSCLC 81% | SN12C renal 94.6% | UO-31 renal 73.4% | TK-10 renal 96.8% | ACHN renal 90.9% | CAKI-1 renal 74.9% | A498 renal 79.5% | CCRF-CEM leukemia 99.7% | MOLT-4 leukemia 84.4%

Oc1ccc(CCCCCCc2ccc(O)cc2)cc1
active: ACHN renal -4.64%
inactive: SK-MEL-2 melanoma 89.2% | EKVX NSCLC 74.5% | SN12C renal 69.6% | UO-31 renal 25.6% | TK-10 renal 84.9% | CAKI-1 renal 16.8% | A498 renal 103% | CCRF-CEM leukemia 18.5% | MOLT-4 leukemia 106%

Fc1cnccc1-c1nc2ccc3[nH]ncc3c2c2c1CCCC2
active: SK-MEL-2 melanoma -1.94% | ACHN renal 7.42% | CAKI-1 renal -4.24% | A498 renal 0.691%
inactive: EKVX NSCLC 35.6% | SN12C renal 25.6% | UO-31 renal 11.6% | TK-10 renal 13.7% | CCRF-CEM leukemia 16.1% | MOLT-4 leukemia 21.2%

COc1c(B(O)O)cccc1-c1nc2ccc3[nH]ncc3c2c2c1CCCC2
active: UO-31 renal 0.387% | ACHN renal 3.93% | CAKI-1 renal 5.83% | A498 renal -16.4% | CCRF-CEM leukemia 6.99%
inactive: SK-MEL-2 melanoma 33.7% | EKVX NSCLC 23.6% | SN12C renal 23.7% | TK-10 renal 11.5% | MOLT-4 leukemia 11.5%

O=C(OCc1ccc2c(Cl)cc(Cl)c(O)c2n1)c1cc2ccccc2[nH]1
active: SK-MEL-2 melanoma -54.6% | EKVX NSCLC -71.9% | SN12C renal -60.6% | UO-31 renal -100% | TK-10 renal -94.1% | ACHN renal -96.7% | CAKI-1 renal -98% | A498 renal -78.4% | CCRF-CEM leukemia 0% | MOLT-4 leukemia -8.99%

CCCCNCC(O)c1cc(-c2ccc(C(F)(F)F)cc2)nc(-c2ccc(C(F)(F)F)cc2)c1 (stereo not given)
active: SK-MEL-2 melanoma -67.1% | EKVX NSCLC -61.8% | SN12C renal -73.2% | UO-31 renal -88.2% | TK-10 renal -94.4% | ACHN renal -71.6% | CAKI-1 renal -73% | A498 renal -68.1% | CCRF-CEM leukemia -36.4% | MOLT-4 leukemia -56.7%

COc1cc(NCCCCC(C)N)c2nccc(C)c2c1 (stereo not given)
inactive: SK-MEL-2 melanoma 105% | EKVX NSCLC 78.3% | SN12C renal 87.1% | UO-31 renal 38.2% | TK-10 renal 99.1% | ACHN renal 94% | CAKI-1 renal 94.8% | A498 renal 68.6% | CCRF-CEM leukemia 99.7% | MOLT-4 leukemia 81.7%

COc1cc2nccc(Oc3ccc(NC(=O)C4(C(=O)Nc5ccc(F)cc5)CC4)cc3)c2cc1Oc1ccc(N)cn1
inactive: SK-MEL-2 melanoma 54.3% | EKVX NSCLC 15.9% | SN12C renal 14.8% | UO-31 renal 19.8% | TK-10 renal 36.3% | ACHN renal 18.6% | CAKI-1 renal 43.5% | CCRF-CEM leukemia 61.2% | MOLT-4 leukemia 29.5%
active: A498 renal -20.9%

N#Cc1nc(-c2ccc(Cl)cc2)cc(-c2ccc(Nc3nc(N4CCCCC4)nc(N4CCCCC4)n3)cc2)c1N
inactive: SK-MEL-2 melanoma 106% | EKVX NSCLC 91.8% | SN12C renal 104% | UO-31 renal 80% | TK-10 renal 120% | ACHN renal 96.8% | CAKI-1 renal 83.8% | A498 renal 110% | CCRF-CEM leukemia 107% | MOLT-4 leukemia 99.2%

CC(C)=CCC[C@H](C)c1ccc(C)c2c1OCN(CCO)C2
inactive: SK-MEL-2 melanoma 99.2% | EKVX NSCLC 97.2% | SN12C renal 79.6% | UO-31 renal 42.4% | TK-10 renal 88.4% | ACHN renal 90.1% | CAKI-1 renal 91.6% | A498 renal 47.2% | CCRF-CEM leukemia 87.5% | MOLT-4 leukemia 101%

Cc1cc(NC(=O)c2ccc(N)cc2)ccc1N=Nc1ccc2cc(S(=O)(=O)O)cc(S(=O)(=O)O)c2c1
inactive: SK-MEL-2 melanoma 121% | EKVX NSCLC 99.9% | SN12C renal 109% | UO-31 renal 101% | TK-10 renal 97.9% | ACHN renal 95.2% | CAKI-1 renal 91.5% | A498 renal 90.6% | CCRF-CEM leukemia 87.1% | MOLT-4 leukemia 112%

CC(C)c1ccc(Cn2ccc3c4c(N)nc(NC5CC5)nc4ccc32)cc1
active: SK-MEL-2 melanoma -82.6% | EKVX NSCLC -84.2% | SN12C renal -91.5% | UO-31 renal -99% | TK-10 renal -97.2% | ACHN renal -98.9% | CAKI-1 renal -98.6% | A498 renal -82.3% | CCRF-CEM leukemia -16.3% | MOLT-4 leukemia -42.8%

CCOC(=O)c1ccc(NCCC(=O)O)cc1
inactive: SK-MEL-2 melanoma 96.7% | EKVX NSCLC 122% | SN12C renal 108% | UO-31 renal 83.1% | TK-10 renal 101% | ACHN renal 103% | CAKI-1 renal 109% | A498 renal 113% | CCRF-CEM leukemia 97.6% | MOLT-4 leukemia 87.2%

CN(C)c1ccc(Nc2c3ccccc3nc3ccccc23)cc1
inactive: SK-MEL-2 melanoma 40.1% | EKVX NSCLC 19.1% | SN12C renal 16.4% | TK-10 renal 34.1% | A498 renal 14.2% | CCRF-CEM leukemia 19.9%
active: UO-31 renal -31% | ACHN renal -18.8% | CAKI-1 renal -13.5% | MOLT-4 leukemia 6.01%

CCN(CC)c1ccc(C(=N)c2ccc(N(C)C)cc2)cc1
inactive: EKVX NSCLC 15.2% | SN12C renal 24.8% | TK-10 renal 31.4% | ACHN renal 30.1% | CCRF-CEM leukemia 21.7% | MOLT-4 leukemia 17.7%
active: SK-MEL-2 melanoma -4.95% | UO-31 renal 8.99% | CAKI-1 renal -19.9% | A498 renal -20.1%

NC(=Nc1ccccc1)SCCCSC(N)=Nc1ccccc1
inactive: SK-MEL-2 melanoma 90.8% | EKVX NSCLC 78.8% | SN12C renal 89.3% | UO-31 renal 42.1% | TK-10 renal 101% | ACHN renal 81.5% | CAKI-1 renal 76.4% | A498 renal 80.2% | CCRF-CEM leukemia 79.3% | MOLT-4 leukemia 90.8%

CC(=O)O[C@H]1[C@H](CC#CC#CC[C@@H]2C[C@]3(C)[C@H]4CC=C5[C@H]6[C@@H](C)[C@H](C)CC[C@]6(C(=O)NCCCCCCCCN)CC[C@@]5(C)[C@]4(C)CC[C@H]3C(C)(C)[C@H]2OC(C)=O)C[C@]2(C)[C@H]3CC=C4[C@H]5[C@@H](C)[C@H](C)CC[C@]5(C(=O)NCCCCCCCCN)CC[C@@]4(C)[C@]3(C)CC[C@H]2C1(C)C
inactive: SK-MEL-2 melanoma 125% | EKVX NSCLC 110% | SN12C renal 97.8% | UO-31 renal 73.7% | TK-10 renal 145% | ACHN renal 119% | CAKI-1 renal 101% | A498 renal 118% | CCRF-CEM leukemia 105% | MOLT-4 leukemia 103%

COc1cccc2nc(Nc3cccc(NC(=O)c4ccc(N5CCN(C)CC5)c(C(F)(F)F)c4)c3)ccc12
active: MOLT-4 leukemia -16.6%
inactive: SK-MEL-2 melanoma 77.4% | EKVX NSCLC 66.7% | SN12C renal 45.7% | UO-31 renal 22.1% | TK-10 renal 51.1% | ACHN renal 26.8% | CAKI-1 renal 24.8% | A498 renal 64.4% | CCRF-CEM leukemia 12.5%

CCCCC(CCc1ccccn1)C(=O)c1ccccc1 (stereo not given)
inactive: SK-MEL-2 melanoma 116% | EKVX NSCLC 102% | SN12C renal 122% | UO-31 renal 79.7% | TK-10 renal 127% | ACHN renal 116% | CAKI-1 renal 99.5% | A498 renal 105% | CCRF-CEM leukemia 98.3% | MOLT-4 leukemia 112%

COc1ccc(/C(=C\c2ccc3c(c2)OCO3)C(=O)Nc2nc3ccccc3s2)cc1
inactive: SK-MEL-2 melanoma 95.2% | EKVX NSCLC 102% | SN12C renal 98.3% | UO-31 renal 91.9% | TK-10 renal 104% | ACHN renal 96.6% | CAKI-1 renal 91.4% | A498 renal 99.9% | CCRF-CEM leukemia 95.4% | MOLT-4 leukemia 70.9%
